Values joined by “and” are separate entries in the source; they are usually repeats but may differ in a detail not shown here. Equal values may be shown once. Among all 5,500 compounds or so, about 2,000 (36%) were called active. Roughly 18% stayed inconclusive and do not appear here. No stated cut-off is given here; in the data, active means normalized growth mostly below about 0.91 (no sharp cut-off); inconclusive means no clear call, values can overlap the other calls; inactive means mostly above about 0.92. This is one part of the list.
Assay: chemical genetic growth profiling, strain panel (AID 1159580);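 further: tested at 20 µM; growth read once vehicle control cultures reached saturation at 30 °C; 1 = growth at the plate median or of vehicle wells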
Details: S. cerevisiae deletion strains, growth OD

Measured: normalized growth

O=c1c(O)c(-c2ccccc2)oc2cc(O)ccc12
active: locus YAL021C, strain ccr4, stronger effect = lower value 0.572 | locus YAL026C, strain drs2, stronger effect = lower value 0.486 | locus YAL030W, strain snc1, stronger effect = lower value 0.66 | locus YBL061C, strain skt5, stronger effect = lower value 0.685 | locus YBR009C, strain hhf1, stronger effect = lower value 0.597 | locus YBR023C, strain chs3, stronger effect = lower value 0.518 | locus YBR171W, strain sec66, stronger effect = lower value 0.825 | locus YBR229C, strain ROT2, stronger effect = lower value 0.873 | locus YBR231C, strain swc5, stronger effect = lower value 0.572 | locus YBR279W, strain paf1, stronger effect = lower value 0.641 | locus YCL011C, strain gbp2, stronger effect = lower value 0.583 | locus YCL016C, strain dcc1, stronger effect = lower value 0.711 | locus YCL029C, strain bik1, stronger effect = lower value 0.779 | locus YCL061C, strain MRC1, stronger effect = lower value 0.799 | locus YCL069W, strain vba3, stronger effect = lower value 0.864 | locus YDL035C, strain GPR1, stronger effect = lower value 0.432 | locus YDL040C, strain nat1, stronger effect = lower value 0.847 | locus YDL074C, strain BRE1, stronger effect = lower value 0.455 | locus YDL101C, strain DUN1, stronger effect = lower value 0.697 | locus YDL192W, strain arf1, stronger effect = lower value 0.664 | locus YDR001C, strain nth1, stronger effect = lower value 0.887 | locus YDR069C, strain doa4, stronger effect = lower value 0.413 | locus YDR101C, strain arx1, stronger effect = lower value 0.903 | locus YDR137W, strain rgp1, stronger effect = lower value 0.38 | locus YDR150W, strain NUM1, stronger effect = lower value 0.707 | locus YDR162C, strain NBP2, stronger effect = lower value 0.121 | locus YDR297W, strain sur2, stronger effect = lower value 0.77 | locus YDR318W, strain mcm21, stronger effect = lower value 0.708 | locus YDR334W, strain swr1, stronger effect = lower value 0.704 | locus YDR335W, strain msn5, stronger effect = lower value 0.757 | locus YDR388W, stronger effect = lower value 0.759 | locus YDR392W, strain spt3, stronger effect = lower value 0.369 | locus YDR502C, strain sam2, stronger effect = lower value 0.751 | locus YEL003W, strain gim4, stronger effect = lower value 0.754 | locus YEL037C, strain rad23, stronger effect = lower value 0.794 | locus YEL061C, strain CIN8, stronger effect = lower value 0.705 | locus YER015W, strain faa2, stronger effect = lower value 0.454 | locus YER016W, strain bim1, stronger effect = lower value 0.766 | locus YER111C, strain swi4, stronger effect = lower value 0.873 | locus YER155C, strain BEM2 (second series), stronger effect = lower value 0.81 | locus YER155C, strain BEM2, stronger effect = lower value 0.627 | locus YER167W, strain BCK2, stronger effect = lower value 0.676 | locus YFR010W, strain ubp6, stronger effect = lower value 0.62 | locus YGL086W, strain mad1, stronger effect = lower value 0.699 | locus YGL167C, strain pmr1, stronger effect = lower value 0.882 | locus YGL173C, strain kem1, stronger effect = lower value 0.382 | locus YGL240W, strain doc1, stronger effect = lower value 0.675 | locus YGL248W, strain PDE1, stronger effect = lower value 0.506 | locus YGL253W, strain hxk2, stronger effect = lower value 0.508 | locus YGR078C, strain PAC10, stronger effect = lower value 0.586 | locus YGR135W, strain pre9, stronger effect = lower value 0.675 | locus YGR252W, strain gcn5, stronger effect = lower value 0.701 | locus YHR013C, strain ard1, stronger effect = lower value 0.439 | locus YHR027C, strain rpn1, stronger effect = lower value 0.339 | locus YHR079C, strain IRE1 (second series), stronger effect = lower value 0.913 | locus YHR094C, strain hxt1, stronger effect = lower value 0.903 | locus YHR129C, strain ARP1, stronger effect = lower value 0.564 | locus YHR142W, strain chs7, stronger effect = lower value 0.474 | locus YHR200W, strain rpn10, stronger effect = lower value 0.825 | locus YIL066C, strain RNR3, stronger effect = lower value 0.663 | locus YIL073C, strain SPO22, stronger effect = lower value 0.326 | locus YIR030C, strain dcg1, stronger effect = lower value 0.858 | locus YJL092W, strain hpr5, stronger effect = lower value 0.79 | locus YJL095W, strain BCK1 (second series), stronger effect = lower value 0.337 | locus YJL115W, strain asf1, stronger effect = lower value 0.9 | locus YJL129C, strain trk1, stronger effect = lower value 0.809 | locus YJL134W, strain LCB3, stronger effect = lower value 0.844 | locus YJL154C, strain vps35, stronger effect = lower value 0.885 | locus YJL164C, strain tpk1, stronger effect = lower value 0.432 | locus YJL166W, strain qcr8, stronger effect = lower value 0.471 | locus YJL168C, strain set2, stronger effect = lower value 0.902 | locus YJL187C, strain SWE1 (second series), stronger effect = lower value 0.5 | locus YJL187C, strain SWE1, stronger effect = lower value 0.653 | locus YJR043C, strain POL32, stronger effect = lower value 0.387 | locus YJR075W, strain HOC1, stronger effect = lower value 0.571
0.434 (active) and 1.07 (inactive): locus YHR030C, strain SLT2, stronger effect = lower value
inactive: locus YBR021W, strain FUR4, stronger effect = lower value 1.05 | locus YCR088W, strain abp1, stronger effect = lower value 0.937 | locus YDL005C, strain med2, stronger effect = lower value 0.941 | locus YDL185W, strain tfp1, stronger effect = lower value 0.928 | locus YDR159W, strain sac3, stronger effect = lower value 0.886 | locus YDR195W, strain ref2 1.07 | locus YEL061C, strain CIN8 (second series), stronger effect = lower value 0.915 | locus YER110C, stronger effect = lower value 0.92 | locus YGL078C, strain dbp3, stronger effect = lower value 0.948 | locus YGL227W, strain vid30, stronger effect = lower value 0.931 | locus YHR079C, strain IRE1, stronger effect = lower value 1.07 | locus YIL125W, strain kgd1, stronger effect = lower value 0.951 | locus YJR066W, strain TOR1, stronger effect = lower value 0.982
0.208 (active) and 1.01 (inactive): locus YJL095W, strain BCK1, stronger effect = lower value

Reference: PubChem BioAssay AID1159580 (chemical genetic matrix, 2015)
